Source: the supplement of paper PMC10849652
The full data set covers some 8,800 targets. This sample favours those with a hit. About 0.5% of all pairs of compound and target were hits.

Legend:
Experiment in all cases: log2 fold change, soluble protein after heating vs DMSO (PISA); higher = thermal stabilisation; K562 lysate, 10 uM; active = over 0.2 and 3.5 SD of the protein, either way, in both replicates (recomputed)
lapatinib = compound: CS(=O)(=O)CCNCc1ccc(-c2ccc3ncnc(Nc4ccc(OCc5cccc(F)c5)c(Cl)c4)c3c2)o1 [lapatinib]
Method in brief: (§1)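 K562 pellets were dounce-homogenised in PBS pH 7.4 with 1 mM MgCl2, and the crude extract at 1 mg/mL protein was treated with 10 μM compound for 30 min. Aliquots were heated for 3 min across 48°C-58°C, pooled, and brought to 0.5% NP-40 at 4°C; soluble protein was the supernatant after 21,000xg for 90 min. Soluble protein was quantified by TMTpro 16plex LC-MS/MS with channel sums equalised, and reported as log2 fold change in thermal stability against DMSO controls, with values from duplicates.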

crizotinib = compound: C[C@@H](Oc1cc(-c2cnn(C3CCNCC3)c2)cnc1N)c1c(Cl)ccc(F)c1Cl [crizotinib]
Method in brief: as §1

[1] = compound: C[C@H](C1=CC=C(C=C1)C(=O)NC2=C3C=CNC3=NC=C2)N
Method in brief: as §1

duvelisib = compound: C[C@H](Nc1ncnc2nc[nH]c12)c1cc2cccc(Cl)c2c(=O)n1-c1ccccc1 [duvelisib]
Method in brief: as §1

gandotinib = compound: Cc1cc(Nc2cc(CN3CCOCC3)c3nc(C)c(Cc4ccc(Cl)cc4F)n3n2)n[nH]1 [gandotinib]
Method in brief: as §1

tozasertib = compound: Cc1cc(Nc2cc(N3CCN(C)CC3)nc(Sc3ccc(NC(=O)C4CC4)cc3)n2)n[nH]1 [tozasertib]
Method in brief: as §1

doramapimod = compound: Cc1ccc(-n2nc(C(C)(C)C)cc2NC(=O)Nc2ccc(OCCN3CCOCC3)c3ccccc23)cc1 [doramapimod]
Method in brief: as §1

bafetinib = compound: Cc1ccc(NC(=O)c2ccc(CN3CC[C@H](N(C)C)C3)c(C(F)(F)F)c2)cc1Nc1nccc(-c2cncnc2)n1 [bafetinib]
Method in brief: as §1

[2] = compound: Cc1cccc(CC(=O)N2CCc3c2ccc(-c2cn(C)c4ncnc(N)c24)c3F)n1
Method in brief: as §1

pictilisib = compound: CS(=O)(=O)N1CCN(Cc2cc3nc(-c4cccc5[nH]ncc45)nc(N4CCOCC4)c3s2)CC1 [pictilisib]
Method in brief: as §1

Measured: log2 fold change

CLASP2 isoform 3 (UniProt O75122)
active: [2] 0.247
inactive: lapatinib -0.008 | crizotinib -0.018 | [1] -0.172 | duvelisib -0.015 | gandotinib 0.077 | tozasertib 0.015 | doramapimod 0.041 | bafetinib -0.021

CLCN3 (UniProt P51790)
inactive: lapatinib 0.004 | crizotinib 0.014 | [1] -0.09 | duvelisib -0.017 | gandotinib -0.106 | tozasertib -0.008 | doramapimod 0.033 | bafetinib -0.004 | [2] 0.13

CHMP4A (UniProt H0YIN6)
inactive: lapatinib -0.078 | pictilisib -0.071 | crizotinib -0.211 | [1] -0.091 | duvelisib 0 | gandotinib 0.451 | doramapimod -0.059 | bafetinib -0.098 | [2] 0.325

CMIP (UniProt Q8IY22)
inactive: lapatinib 0.002 | pictilisib -0.013 | crizotinib -0.001 | [1] 0.046 | duvelisib -0.035 | gandotinib -0.062 | tozasertib 0.017 | doramapimod -0.094 | bafetinib -0.064 | [2] 0.002

CSNK1G3 (UniProt Q9Y6M4)
inactive: lapatinib -0.155 | pictilisib 0.118 | crizotinib 0.026 | [1] 0.214 | duvelisib -0.042 | gandotinib -0.032 | tozasertib -0.048 | doramapimod -0.003 | bafetinib -0.09 | [2] -0.021

CPT1A (UniProt P50416)
inactive: lapatinib 0.013 | pictilisib 0.014 | crizotinib 0.114 | [1] 0.009 | duvelisib 0.021 | gandotinib 0.057 | tozasertib 0.037 | doramapimod 0.038 | bafetinib -0.056 | [2] -0.027

COG5 isoform 2 (UniProt Q9UP83)
UniProt Q9UP83, sequence (Q9UP83 whole entry, looked up): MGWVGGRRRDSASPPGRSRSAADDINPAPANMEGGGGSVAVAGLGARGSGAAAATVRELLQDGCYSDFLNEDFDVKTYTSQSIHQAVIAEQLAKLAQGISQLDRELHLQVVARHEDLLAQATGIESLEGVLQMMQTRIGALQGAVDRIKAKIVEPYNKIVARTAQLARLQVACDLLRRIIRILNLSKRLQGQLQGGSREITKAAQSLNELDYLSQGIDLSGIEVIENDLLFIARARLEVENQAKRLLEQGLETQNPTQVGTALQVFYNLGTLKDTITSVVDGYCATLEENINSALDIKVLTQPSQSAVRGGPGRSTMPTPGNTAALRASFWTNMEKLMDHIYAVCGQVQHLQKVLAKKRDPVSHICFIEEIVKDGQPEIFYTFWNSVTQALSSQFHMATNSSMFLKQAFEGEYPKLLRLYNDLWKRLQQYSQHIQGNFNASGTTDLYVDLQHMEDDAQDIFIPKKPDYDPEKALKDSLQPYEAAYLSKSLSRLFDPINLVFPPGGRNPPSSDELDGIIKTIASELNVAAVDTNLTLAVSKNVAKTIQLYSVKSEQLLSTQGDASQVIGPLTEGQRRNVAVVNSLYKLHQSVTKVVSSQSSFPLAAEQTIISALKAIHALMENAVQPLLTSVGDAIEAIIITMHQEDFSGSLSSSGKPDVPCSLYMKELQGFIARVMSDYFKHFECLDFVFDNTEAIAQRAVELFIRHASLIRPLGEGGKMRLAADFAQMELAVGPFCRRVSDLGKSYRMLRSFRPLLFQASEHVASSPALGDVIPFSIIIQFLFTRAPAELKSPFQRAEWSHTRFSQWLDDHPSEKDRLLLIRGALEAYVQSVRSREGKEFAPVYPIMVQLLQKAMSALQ
inactive: lapatinib -0.059 | pictilisib -0.03 | crizotinib -0.025 | [1] 0.027 | duvelisib 0.007 | gandotinib -0.071 | tozasertib 0.013 | doramapimod -0.024 | bafetinib -0.034 | [2] 0.062

DHRS3 (UniProt O75911)
inactive: lapatinib 0.02 | pictilisib -0.051 | crizotinib -0.024 | [1] -0.044 | duvelisib -0.025 | gandotinib 0.059 | tozasertib -0.043 | doramapimod 0.035 | bafetinib -0.032 | [2] 0.011

CLPB isoform 2 (UniProt Q9H078)
inactive: lapatinib -0.034 | crizotinib -0.03 | [1] 0.024 | duvelisib -0.015 | gandotinib -0.093 | tozasertib 0.046 | doramapimod -0.01 | bafetinib -0.072 | [2] 0.039

CLUH, A0A494C0R8
inactive: lapatinib -0.052 | crizotinib -0.019 | duvelisib 0.154 | gandotinib -0.108 | tozasertib -0.025 | doramapimod -0.026 | bafetinib -0.091 | [2] -0.14
active: [1] 0.557

CHMP4A isoform 2 (UniProt Q9BY43)
inactive: lapatinib 0.009 | pictilisib 0.022 | crizotinib -0.047 | duvelisib -0.001 | gandotinib 0.182 | tozasertib -0.01 | doramapimod 0.054 | bafetinib -0.036 | [2] 0.18
active: [1] -0.227

CSNK2A1 (UniProt P68400)
inactive: lapatinib -0.038 | pictilisib 0.016 | crizotinib 0.007 | [1] -0.021 | duvelisib -0.002 | gandotinib -0.007 | tozasertib -0.006 | doramapimod -0.003 | bafetinib 0.027 | [2] -0.018

CNTN4 (UniProt Q8IWV2)
inactive: lapatinib -0.052 | pictilisib -0.066 | crizotinib -0.268 | [1] -0.432 | gandotinib 0.545 | tozasertib -0.182 | doramapimod -0.067 | bafetinib -0.145 | [2] 0.484

DNAH5 (UniProt Q8TE73)
active: [1] -0.422
inactive: lapatinib 0.043 | pictilisib -0.005 | duvelisib -0.051 | gandotinib 0.181 | bafetinib -0.047 | [2] 0.175

CSDE1 isoform 3 (UniProt O75534)
inactive: lapatinib 0.184 | pictilisib -0.141 | crizotinib -0.179 | [1] 0.139 | gandotinib -0.043 | doramapimod 0.055 | bafetinib 0.126 | [2] -0.058

DPY19L3 (UniProt Q6ZPD9)
UniProt Q6ZPD9, sequence (Q6ZPD9 whole entry, looked up): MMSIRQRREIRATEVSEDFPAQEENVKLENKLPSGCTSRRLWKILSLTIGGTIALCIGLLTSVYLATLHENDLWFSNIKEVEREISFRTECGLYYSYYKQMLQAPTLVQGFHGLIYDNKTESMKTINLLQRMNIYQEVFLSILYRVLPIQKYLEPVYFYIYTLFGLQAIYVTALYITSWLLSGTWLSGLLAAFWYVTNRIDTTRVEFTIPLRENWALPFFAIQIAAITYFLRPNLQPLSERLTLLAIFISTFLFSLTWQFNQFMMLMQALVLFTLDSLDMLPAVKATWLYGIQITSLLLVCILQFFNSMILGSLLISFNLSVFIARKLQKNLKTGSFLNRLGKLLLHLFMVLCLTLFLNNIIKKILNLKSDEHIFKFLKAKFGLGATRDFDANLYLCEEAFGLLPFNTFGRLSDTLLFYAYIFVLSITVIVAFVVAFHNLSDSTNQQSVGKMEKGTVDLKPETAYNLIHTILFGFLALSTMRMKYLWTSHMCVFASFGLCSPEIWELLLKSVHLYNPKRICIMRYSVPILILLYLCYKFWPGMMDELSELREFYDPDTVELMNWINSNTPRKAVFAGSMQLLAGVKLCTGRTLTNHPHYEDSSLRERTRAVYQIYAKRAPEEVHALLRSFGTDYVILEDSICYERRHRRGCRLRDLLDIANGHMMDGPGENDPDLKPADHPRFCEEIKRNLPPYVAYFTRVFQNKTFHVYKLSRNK
inactive: lapatinib -0.077 | pictilisib -0.268 | crizotinib -0.107 | tozasertib 0.057 | doramapimod -0.081 | bafetinib -0.113

DDR1 isoform 5 (UniProt Q08345)
inactive: pictilisib -0.075 | [1] 0.097 | duvelisib -0.051 | gandotinib -0.305 | bafetinib 0.101 | [2] 0.007
active: crizotinib -0.712

CLPTM1L (UniProt Q96KA5)
inactive: lapatinib -0.095 | crizotinib -0.021 | [1] -0.092 | duvelisib -0.049 | tozasertib 0.004 | doramapimod -0.098 | bafetinib -0.064 | [2] 0.137
active: gandotinib -0.233

CLCN3 isoform 2 (UniProt P51790)
inactive: lapatinib 0.047 | crizotinib -0.047 | [1] -0.075 | duvelisib 0.034 | gandotinib -0.018 | tozasertib -0.011 | doramapimod 0.026 | bafetinib -0.005 | [2] 0.024

CSNK1A1 isoform 3 (UniProt P48729)
inactive: duvelisib -0.077

CORO7 (UniProt P57737)
UniProt P57737, sequence (P57737 whole entry, looked up): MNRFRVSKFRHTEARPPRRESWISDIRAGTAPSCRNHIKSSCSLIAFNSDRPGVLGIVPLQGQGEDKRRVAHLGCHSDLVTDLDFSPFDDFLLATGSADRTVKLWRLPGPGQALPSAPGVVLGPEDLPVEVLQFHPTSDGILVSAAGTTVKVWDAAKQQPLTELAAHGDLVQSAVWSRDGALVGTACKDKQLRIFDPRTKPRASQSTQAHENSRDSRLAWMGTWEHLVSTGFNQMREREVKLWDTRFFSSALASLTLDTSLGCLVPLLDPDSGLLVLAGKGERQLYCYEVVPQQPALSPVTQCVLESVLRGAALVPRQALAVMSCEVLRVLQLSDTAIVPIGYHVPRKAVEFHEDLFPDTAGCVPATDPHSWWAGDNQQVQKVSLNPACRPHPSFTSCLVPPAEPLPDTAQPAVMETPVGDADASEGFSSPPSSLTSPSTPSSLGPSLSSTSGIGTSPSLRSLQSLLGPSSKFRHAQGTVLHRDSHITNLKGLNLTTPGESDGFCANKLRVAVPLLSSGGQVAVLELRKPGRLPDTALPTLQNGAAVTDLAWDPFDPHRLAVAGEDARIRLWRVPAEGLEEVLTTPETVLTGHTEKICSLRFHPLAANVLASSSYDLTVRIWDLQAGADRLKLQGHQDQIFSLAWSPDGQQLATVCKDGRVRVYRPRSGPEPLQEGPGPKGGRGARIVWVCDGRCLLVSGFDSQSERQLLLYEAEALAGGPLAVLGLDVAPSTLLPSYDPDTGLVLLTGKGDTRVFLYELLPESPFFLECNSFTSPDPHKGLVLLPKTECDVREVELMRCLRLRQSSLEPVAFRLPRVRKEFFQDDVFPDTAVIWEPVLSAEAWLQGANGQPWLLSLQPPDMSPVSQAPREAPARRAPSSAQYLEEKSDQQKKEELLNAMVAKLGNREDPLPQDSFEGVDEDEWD
inactive: crizotinib -0.004 | [1] -0.139 | duvelisib -0.084 | gandotinib 0 | tozasertib 0.092 | doramapimod 0.016 | [2] -0.335

CSRP2 (UniProt Q16527)
inactive: pictilisib -0.063 | crizotinib -0.157 | [1] -0.018 | gandotinib -0.068 | tozasertib 0.118 | doramapimod 0.051 | bafetinib 0.072 | [2] 0.052

DAPK1 isoform 3 (UniProt P53355)
inactive: lapatinib 0.042 | crizotinib 0.022 | [1] 0.188 | duvelisib 0.042 | gandotinib 0.058 | doramapimod -0.141 | [2] -0.383

CLIP1 isoform 1 (UniProt P30622)
inactive: lapatinib 0.006 | crizotinib 0.023 | [1] -0.023 | duvelisib 0.004 | gandotinib 0.036 | tozasertib 0.001 | doramapimod 0.011 | bafetinib -0.003 | [2] -0.01

DLGAP5 isoform 3 (UniProt Q15398)
inactive: pictilisib 0.092 | [1] -0.176 | duvelisib -0.098 | gandotinib 0.05 | bafetinib 0.031 | [2] -0.505

CLP1 (UniProt Q92989)
inactive: lapatinib -0.003 | crizotinib -0.041 | [1] -0.12 | duvelisib -0.056 | gandotinib 0.008 | tozasertib 0.004 | doramapimod 0.032 | bafetinib 0.01 | [2] 0.047

DALRD3 (UniProt Q5D0E6)
UniProt Q5D0E6, sequence (Q5D0E6 whole entry, looked up): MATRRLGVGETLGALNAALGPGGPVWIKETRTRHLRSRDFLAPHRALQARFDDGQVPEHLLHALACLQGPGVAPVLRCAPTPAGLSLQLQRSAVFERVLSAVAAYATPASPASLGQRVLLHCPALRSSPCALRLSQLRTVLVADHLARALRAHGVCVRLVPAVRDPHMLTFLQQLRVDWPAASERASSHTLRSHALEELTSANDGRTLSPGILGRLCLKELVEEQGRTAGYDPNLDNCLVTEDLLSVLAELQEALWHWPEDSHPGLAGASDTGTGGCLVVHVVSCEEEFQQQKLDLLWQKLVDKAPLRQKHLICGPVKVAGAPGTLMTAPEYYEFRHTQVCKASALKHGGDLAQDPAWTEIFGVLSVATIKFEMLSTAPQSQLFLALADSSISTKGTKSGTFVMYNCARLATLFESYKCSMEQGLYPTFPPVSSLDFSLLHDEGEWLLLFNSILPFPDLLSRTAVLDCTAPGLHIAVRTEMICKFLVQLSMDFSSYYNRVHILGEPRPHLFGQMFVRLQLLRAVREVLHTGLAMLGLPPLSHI
inactive: lapatinib 0.021 | [1] -0.131 | gandotinib -0.087 | tozasertib 0.139 | [2] 0.096

COL12A1 (UniProt Q99715)
inactive: lapatinib -0.117 | crizotinib -0.031 | duvelisib 0.086 | tozasertib -0.021 | doramapimod 0.88

CLUH (UniProt O75153)
inactive: lapatinib -0.014 | crizotinib -0.057 | [1] -0.012 | duvelisib 0.147 | gandotinib 0.004 | tozasertib -0.005 | doramapimod -0.007 | bafetinib -0.044 | [2] 0.032

CLASP2 (UniProt O75122)
inactive: lapatinib 0.003 | crizotinib 0.127 | [1] -0.086 | gandotinib -0.031 | tozasertib 0.052 | doramapimod -0.001 | bafetinib -0.199 | [2] 0.067

DBF4 (UniProt Q9UBU7)
active: [1] -0.409
inactive: pictilisib 0 | crizotinib -0.031 | duvelisib 0.004 | gandotinib 0.059 | tozasertib -0.009 | doramapimod -0.018 | bafetinib -0.028 | [2] 0.035

CUX1 isoform 2 (UniProt Q13948)
UniProt Q13948, sequence (Q13948 whole entry, looked up): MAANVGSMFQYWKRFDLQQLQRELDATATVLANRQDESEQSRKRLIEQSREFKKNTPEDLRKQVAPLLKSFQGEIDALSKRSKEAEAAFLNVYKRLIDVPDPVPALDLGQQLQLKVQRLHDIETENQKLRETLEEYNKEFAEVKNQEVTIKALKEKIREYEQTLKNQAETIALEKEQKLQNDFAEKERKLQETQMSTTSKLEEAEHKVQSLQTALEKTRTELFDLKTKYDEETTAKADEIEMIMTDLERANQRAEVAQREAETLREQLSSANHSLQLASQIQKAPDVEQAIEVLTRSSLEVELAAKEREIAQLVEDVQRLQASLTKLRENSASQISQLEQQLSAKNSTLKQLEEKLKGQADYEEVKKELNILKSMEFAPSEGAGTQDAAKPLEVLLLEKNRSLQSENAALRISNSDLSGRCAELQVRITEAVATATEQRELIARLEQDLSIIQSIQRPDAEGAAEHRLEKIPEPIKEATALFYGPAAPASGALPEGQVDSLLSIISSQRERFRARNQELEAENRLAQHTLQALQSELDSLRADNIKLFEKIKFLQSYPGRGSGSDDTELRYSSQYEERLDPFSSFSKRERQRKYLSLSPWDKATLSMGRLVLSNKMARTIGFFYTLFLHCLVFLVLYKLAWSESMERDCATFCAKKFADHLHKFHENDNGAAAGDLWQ
inactive: lapatinib -0.168 | crizotinib -0.073 | [1] 0.104 | duvelisib 0.014 | gandotinib 0.041 | tozasertib 0.057 | doramapimod -0.12 | [2] -0.089

COL6A3 (UniProt P12111)
inactive: pictilisib -0.019 | crizotinib -0.023 | [1] -0.04 | duvelisib 0.013 | gandotinib -0.036 | doramapimod 0.032 | bafetinib 0.036 | [2] 0.048

DHX32 (UniProt Q7L7V1)
inactive: crizotinib -0.03 | [1] -0.013 | gandotinib -0.01 | tozasertib 0.108 | doramapimod 0.012 | [2] -0.077

CYP2S1 isoform 2 (UniProt Q96SQ9)
UniProt Q96SQ9, sequence (Q96SQ9 whole entry, looked up): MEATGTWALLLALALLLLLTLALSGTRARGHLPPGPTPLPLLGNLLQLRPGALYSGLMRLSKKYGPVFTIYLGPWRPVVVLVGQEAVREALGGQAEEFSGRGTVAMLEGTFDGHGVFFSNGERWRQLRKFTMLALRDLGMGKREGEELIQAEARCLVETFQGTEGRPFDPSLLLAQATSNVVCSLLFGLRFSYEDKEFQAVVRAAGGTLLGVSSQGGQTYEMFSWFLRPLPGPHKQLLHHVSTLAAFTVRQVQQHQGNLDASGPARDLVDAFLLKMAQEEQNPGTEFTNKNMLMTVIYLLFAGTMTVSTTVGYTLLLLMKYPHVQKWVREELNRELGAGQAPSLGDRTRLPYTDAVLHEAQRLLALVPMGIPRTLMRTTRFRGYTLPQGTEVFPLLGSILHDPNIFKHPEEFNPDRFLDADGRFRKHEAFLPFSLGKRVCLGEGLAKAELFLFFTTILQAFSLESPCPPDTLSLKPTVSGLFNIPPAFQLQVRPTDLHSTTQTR
inactive: lapatinib 0.316 | crizotinib 0.023 | duvelisib -0.075 | tozasertib -0.023 | doramapimod -0.057

DNM2 isoform 4 (UniProt P50570)
inactive: lapatinib 0.031 | crizotinib 0.014 | [1] -0.16 | duvelisib 0.015 | gandotinib -0.134 | tozasertib -0.084 | doramapimod 0.066 | [2] 0.16

CHFR (UniProt Q96EP1)
UniProt Q96EP1, sequence (Q96EP1 whole entry, looked up): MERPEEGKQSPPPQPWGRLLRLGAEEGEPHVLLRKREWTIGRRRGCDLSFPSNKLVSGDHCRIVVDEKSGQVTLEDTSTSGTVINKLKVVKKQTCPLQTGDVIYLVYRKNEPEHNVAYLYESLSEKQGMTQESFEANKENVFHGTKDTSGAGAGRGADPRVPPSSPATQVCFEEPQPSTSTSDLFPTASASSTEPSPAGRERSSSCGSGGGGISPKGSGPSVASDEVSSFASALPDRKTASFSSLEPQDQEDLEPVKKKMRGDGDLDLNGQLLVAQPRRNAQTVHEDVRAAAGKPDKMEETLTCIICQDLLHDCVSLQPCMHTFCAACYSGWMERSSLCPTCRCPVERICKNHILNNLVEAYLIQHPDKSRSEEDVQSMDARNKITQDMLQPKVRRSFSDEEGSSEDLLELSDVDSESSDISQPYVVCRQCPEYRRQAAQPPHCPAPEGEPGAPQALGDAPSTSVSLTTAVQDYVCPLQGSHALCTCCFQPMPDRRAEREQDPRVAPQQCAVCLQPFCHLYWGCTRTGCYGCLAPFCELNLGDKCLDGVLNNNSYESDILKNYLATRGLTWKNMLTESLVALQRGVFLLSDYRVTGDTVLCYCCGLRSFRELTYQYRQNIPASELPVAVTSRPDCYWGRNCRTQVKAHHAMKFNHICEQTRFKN
inactive: lapatinib -0.062 | crizotinib -0.051 | duvelisib 0.023 | tozasertib -0.063 | doramapimod -0.012

CLASP1 (UniProt Q7Z460)
inactive: lapatinib 0 | crizotinib -0.051 | [1] -0.09 | duvelisib -0.003 | gandotinib 0.188 | tozasertib 0.004 | doramapimod 0.03 | bafetinib -0.042 | [2] 0.185

CLIP1, A0A3B3ITA2
inactive: crizotinib -0.033 | [1] -0.222 | gandotinib 0.55 | doramapimod -0.138 | [2] 0.269

DCTN1 isoform 4 (UniProt Q14203)
inactive: lapatinib -0.039 | crizotinib -0.031 | [1] 0.054 | duvelisib -0.032 | gandotinib 0.121 | tozasertib 0.173 | doramapimod -0.103 | [2] -0.239

CIC (UniProt I3L1Q4)
inactive: pictilisib 0.065 | bafetinib 0.021

CNNM2 (UniProt Q9H8M5)
inactive: lapatinib 0.006 | crizotinib 0.021 | [1] -0.039 | duvelisib 0.041 | gandotinib -0.064 | tozasertib -0.078 | doramapimod -0.026 | [2] 0.036

DNAJC24 (UniProt Q6P3W2)
inactive: lapatinib 0.006 | crizotinib 0.074 | [1] 0.152 | duvelisib -0.025 | gandotinib -0.162 | tozasertib 0.073 | doramapimod 0.042 | [2] -0.134

DNA2 (UniProt P51530)
inactive: crizotinib -0.046 | [1] 0.052 | duvelisib -0.02 | gandotinib 0.013 | tozasertib -0.07 | doramapimod 0.051 | [2] -0.017

CNK3/IPCEF1 isoform 2 (UniProt G9CGD6)
inactive: duvelisib 0.129 | gandotinib 0.326 | tozasertib 0.105 | [2] 0.4
active: [1] -1.84

DDAH1 (UniProt O94760)
inactive: lapatinib 0.011 | crizotinib 0 | [1] 0.059 | duvelisib 0.186 | gandotinib -0.039 | tozasertib -0.044 | doramapimod -0.058 | [2] 0.196

CPLX1 (UniProt O14810)
inactive: lapatinib -0.095 | duvelisib -0.001 | tozasertib 0.167

COX7B (UniProt P24311)
UniProt P24311, sequence (P24311 whole entry, looked up): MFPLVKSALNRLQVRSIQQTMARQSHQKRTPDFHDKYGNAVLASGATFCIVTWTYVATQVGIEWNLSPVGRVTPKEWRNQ
inactive: lapatinib -0.002 | crizotinib 0.058 | [1] 0.025 | duvelisib 0.005 | gandotinib 0.01 | tozasertib 0.035 | doramapimod 0.035 | [2] 0.099

DESI2 (UniProt Q9BSY9)
inactive: [1] -0.095 | gandotinib -0.078 | tozasertib -0.095 | [2] 0.316

CXCL14 (UniProt O95715)
inactive: pictilisib -0.083 | tozasertib -0.021 | bafetinib -0.649

CSAD isoform 3 (UniProt Q9Y600)
inactive: pictilisib -0.123 | crizotinib -0.123 | doramapimod 0.035 | bafetinib 0.046
